# In all, about 350,000 compounds went through this assay and about 31,000 (8.9%) were called active. Not shown: some 15% with an inconclusive outcome. Shown is part of a subset that was picked to be rich in actives. Where a call stands in place of a potency, no number is given. A number with no mark means an inactive call. Calls follow the shape of the dose curve; as a rule, active = well fitted inhibition curve with a large enough effect; inconclusive = small, poorly fitted or top-dose-only effect; inactive = no such curve, though single readings can be large or run the other way.
# Target: Histone-lysine N-methyltransferase EHMT2 (Homo sapiens) (UniProt Q96KQ7)
# Assay: qHTS Assay for Inhibitors of Histone Lysine Methyltransferase G9a; also: nearly all actives have a fitted effect of over 75% in size
# Details: G9a H3K9 monomethylation, AlphaScreen, 2 h; series mostly up to 59 µM
# Procedure, shortened: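 Enzyme 20 nM + cpd, 15 min RT; add b-H3K9 pep 500 nM / SAM 20 uM; 2 h RT; anti-H3K9me1 Ab 0.5 ug/mL + SA donor / anti-rabbit acceptor beads 20 ug/mL each, 10 min; AlphaScreen read.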
# Potency is read from the fitted curve at half-maximal effect.
# Sequence of Histone-lysine N-methyltransferase EHMT2 (Homo sapiens) (Q96KQ7 913-1193 limits assumed): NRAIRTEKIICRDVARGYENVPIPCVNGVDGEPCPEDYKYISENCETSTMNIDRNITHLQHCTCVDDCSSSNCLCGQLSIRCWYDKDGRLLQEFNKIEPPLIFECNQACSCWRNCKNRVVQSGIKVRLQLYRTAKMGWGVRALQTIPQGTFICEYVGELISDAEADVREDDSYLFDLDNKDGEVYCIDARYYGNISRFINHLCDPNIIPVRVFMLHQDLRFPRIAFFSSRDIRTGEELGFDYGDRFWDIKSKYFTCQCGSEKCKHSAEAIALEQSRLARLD
SMILES,Potency,"activity, negative = inhibition"
COc1ccccc1-n1nnnc1SCC(=O)NC(=O)Cc1ccccc1,–,17.7% [at 2.33 µM]
Cc1cc(C)n(-c2ccc(Cl)c(C(=O)O)n2)n1,–,12.4% [at 102 µM]
Cc1ccc(CN2C(=O)N/C(=C/c3cc(C)n(-c4ccccn4)c3C)C2=O)cc1,inactive,–
CCCCNC(=O)N(O)C1N(/N=C/c2ccccc2O)C(=S)SC1(C)C (centres undefined),inactive,–
O=C(CN1CCC(O)(c2ccccc2)CC1)Nc1ccc2c(c1)OCCO2,–,-2.46% [at 102 µM]
COc1ccc(OCC(=O)N2CCOCC2)cc1,–,6.34% [at 12.7 µM]
COc1ccc(CCNC(=O)CCc2c(C)nc3c(c(C)nn3-c3ccc(C)c(C)c3)c2C)c(OC)c1OC,inactive,–
O=[N+]([O-])c1ccc(N2CCN(S(=O)(=O)c3ccc4ccccc4c3)CC2)cc1NCc1ccco1,inactive,–
COc1cccc(-c2n[nH]c3c2C(c2cccc(O)c2)N(C)C3=O)c1 (centres undefined),inactive,–
O=S1(=O)CCN(Cc2ccccc2Cl)CC1,inactive,–
O=C(NCc1cccnc1)c1cc(S(=O)(=O)N2CCOCC2)c(Cl)cc1Cl,–,-2.17% [at 2.33 µM]
CCCNC(=O)CCc1c(C)nc2c(c(C)nn2-c2ccccc2)c1C,inactive,–
CCCCN1C(=O)c2[nH]nc(-c3ccccc3O)c2C1c1cccc(OCc2ccccc2)c1 (centres undefined),inactive,–
CC(C)(CNC(=O)CNC(=O)C1CCCCC1)N1CCOCC1,–,-2.59% [at 12.7 µM]
COC(=O)c1cc(S(=O)(=O)NCC2CCN(Cc3ccc(Cl)cc3)CC2)cn1C,–,13.6% [at 102 µM]
CCCNC(=O)CCC(=O)N1Cc2ccccc2Oc2ncccc21,inactive,–
COc1ccc(S(=O)(=O)N2CCOCC2)cc1NC(=O)Cc1c(F)cccc1Cl,–,17.5% [at 12.7 µM]
COc1cccc(C2c3[nH]c4ccccc4c3CCN2Cc2cccc(C)n2)c1 (centres undefined),44.7 µM (active),–
CC1CCN(S(=O)(=O)c2ccc3c(ccn3CC(=O)O)c2)CC1,inactive,–
O=C1CCCc2cc(S(=O)(=O)N3CCCC(C(=O)NCc4ccccc4)C3)ccc2N1 (centres undefined),inactive,–
COc1ccccc1N(C)S(=O)(=O)c1ccc(Cl)c(C(=O)Nc2ccncc2)c1,inactive,–
C[C@H](NC(=O)[C@@H]1Cc2ccccc2CN1C(=O)OC(C)(C)C)C(=O)NC1CCCC1,–,19.8% [at 102 µM]
COc1ccc(CCNC(=O)c2nn(C)c3c2CSc2ccccc2-3)cc1OC,inactive,–
Cc1ccc(NC(=O)CCNC(=O)c2ccc([N+](=O)[O-])cc2)cc1S(=O)(=O)N1CCOCC1,–,-13.1% [at 12.7 µM]

SMILES,Potency,"activity, negative = inhibition"
C=CCn1c(-c2ccc3[nH]c(C)c(C)c3c2)n[nH]c1=S,1 µM (active),–
Cc1ccc(Nc2ccc(C(N)=O)cc2[N+](=O)[O-])cc1,inactive,–
COc1cccc(CNC(=O)CSc2c3c(nc4cc(Cl)ccc24)CCCC3)c1,inactive,–
COc1cccc2c1cc1c(=O)n(CC(=O)N3CCN(c4ccccc4)CC3)nc(C)n12,inactive,–
COC(=O)c1sc(N2CCN(Cc3ccccc3)CC2)nc1N,inactive,–
COc1ccc(OC)c(NC(=O)Cn2c(=O)n(Cc3ccccc3)c(=O)c3ccccc32)c1,inactive,–
O=C(NCCc1csc(-c2ccc(C(F)(F)F)cc2)n1)C(=O)Nc1ccc(F)c(Cl)c1,inactive,–
CC(NC(=O)c1ccc(S(=O)(=O)Nc2ccccc2)cc1)c1ccc(S(N)(=O)=O)cc1 (centres undefined),inactive,–
CCc1ccc(S(=O)(=O)Nc2cc3c(C(=O)OCc4ccccc4)c(C)oc3c3ccccc23)cc1,inactive,–
COc1ccc(-c2nc3c4ccccc4n(CC(=O)Nc4ccc(C(C)=O)cc4)c(=O)n3n2)cc1,inactive,–
COc1cc(/C=N\Nc2nc(-c3cccs3)c(NC(C)=O)s2)ccc1O,11.2 µM (active),–
NS(=O)(=O)c1ccc2nc(NC(=O)COc3ccccc3)sc2c1,inactive,–
Cc1ccc(OCCSc2nc(-c3cccs3)nc3cc(=O)[nH]n23)cc1Cl,inactive,–
Brc1ccc(-c2csc(N/N=C/c3ccc4c(c3)OCO4)n2)cc1,3.55 µM (active),–
O=C(CSc1nc2[nH]ncc2c(=O)n1-c1ccccc1)N1CCCc2ccccc21,8.91 µM (active),–
CCC(c1nnnn1C1CCCC1)N1CCN(C(=O)c2ccco2)CC1 (centres undefined),17.8 µM (active),–
O=C(Cn1c(=O)sc2ccccc21)Nc1nc2c(s1)CCCC2,–,-39.4% [at 102 µM]
CC1CCCCN1Cc1c(O)ccc2c(=O)c(-c3cccc(Cl)c3)c(C(F)(F)F)oc12 (centres undefined),inactive,–
Cc1ccc(NC(=S)N(CCCN2CCCC2)Cc2cccn2Cc2ccc(Cl)cc2)cc1,50.1 µM (active),–
CC(=O)Nc1ccc(S(=O)(=O)N2CCCC2C(=O)O)cc1 (centres undefined),inactive,–
Cc1ccc(C)c(N2CCN(C(=O)CCCCCn3c(=S)[nH]c4ccc(N5CCOCC5)cc4c3=O)CC2)c1,inactive,–
Cc1ccc(OCCCC(=O)Nc2ccc3c(c2)OCCO3)cc1,inactive,–
Cc1nn2c3ccccc3nc2n(C)c1=O,inactive,–
CC1C(=O)Nc2ccc(S(=O)(=O)N3CCN(c4ccccc4F)CC3)cc2NC1=O (centres undefined),inactive,–

SMILES,Potency,"activity, negative = inhibition"
CCc1cccc(C)c1NC(=O)COC(=O)CNC(=O)c1cccs1,–,-30.4% [at 102 µM]
COc1ccc(-n2nc(C(=O)NCC(=O)N3CCCCCC3)c3ccccc3c2=O)cc1Cl,inactive,–
COc1ccccc1CNC(=O)C1CCN(S(=O)(=O)c2ccc3c(c2)CC(C)N3C(=O)C2CC2)CC1 (centres undefined),inactive,–
COc1ccc(C2CC(=O)NC(=O)C2)cc1,inactive,–
Cc1cc(C)c2c(-c3ccc(F)cc3)c(C#N)c(=O)n(C)c2n1,inactive,–
O=C(Cn1nnc2ccccc2c1=O)NCc1ccc(Cl)cc1,–,13.5% [at 102 µM]
C=CCn1c(C23CC4CC(CC(C4)C2)C3)n[nH]c1=S,3.16 µM (active),–
COc1ccc(CC(=O)NC2CCSc3ccccc32)cc1OC (centres undefined),inactive,–
CCN(CC)CC(=O)c1c[nH]c2ccc(OC)cc12,inactive,–
CC(OC(=O)CNC(=O)c1ccco1)C(=O)Nc1ccc(Cl)cn1 (centres undefined),inactive,–
CC(=O)Nc1ccc(NC(=O)C(NS(=O)(=O)c2ccc3c(c2)OCCO3)C(C)C)cc1 (centres undefined),–,15.5% [at 12.7 µM]
O=C1Cc2cc(S(=O)(=O)Nc3ccc(OC(F)(F)F)cc3)cc3c2N1CCC3,inactive,–
Cc1ccc(C)c(Nc2nnc(-c3ccc(C)c(S(=O)(=O)N4CCCCC4)c3)c3ccccc23)c1,inactive,–
O=C(Nc1ccn(Cc2ccccc2)n1)c1cccc(F)c1,inactive,–
COc1ccc(COCC(O)CN2CCC(C(N)=O)CC2)cc1 (centres undefined),–,3.3% [at 102 µM]
O=C(C1=C(O)C(=O)N(CCOCCO)C1c1ccccn1)c1cccs1 (centres undefined),28.2 µM (active),–
COc1ccc(CN(C)C(=O)CC(c2ccccc2)c2ccccc2)cc1,inactive,–
O=C(c1c(F)cccc1F)N1CCN(S(=O)(=O)c2ccc3c(c2)OCCO3)CC1,–,-0.69% [at 0.501 µM]
Cc1ccc(S(=O)(=O)N2CCCC(C(=O)N3CCN(C)CC3)C2)cc1 (centres undefined),10 µM (active),–
O=C(NCCCn1ccnc1)C(=O)c1cn(CC(=O)N2CCCCCC2)c2ccccc12,–,-41.8% [at 102 µM]
O=C(Cn1ncn2nc(-c3cccs3)cc2c1=O)NCc1cccc(Br)c1,inactive,–
C=CCOc1ccc(/C=C2/C(=O)ON=C2C)cc1OCC,44.7 µM (active),–
CCOC(=O)c1cccc(NC(=O)c2cc(S(=O)(=O)N3CCCC(C)C3)cn2C)c1 (centres undefined),inactive,–
N/C(=N\OC(=O)N1c2ccccc2Sc2ccccc21)c1ccc(Br)cc1,50.1 µM (active),–

SMILES,Potency,"activity, negative = inhibition"
CC(OC(=O)CN1C(=O)COc2ccccc21)C(=O)NCc1ccc(F)cc1 (centres undefined),inactive,–
COc1cccc(C2Nc3cccc4cccc(c34)N2)c1,20 µM (active),–
CCOC(=O)C1=NN(c2ccc(Cl)cc2)/C(=C/C2=NCCc3cc(OC)c(OC)cc32)S1,inactive,–
O=C(Nc1nnc(C2=COCCO2)o1)c1ccc([N+](=O)[O-])s1,44.7 µM (active),–
COc1ccccc1OCCNC(=O)c1cc([N+](=O)[O-])cc([N+](=O)[O-])c1,inactive,–
O=C(NCc1ccc(Cl)cc1)c1cc(=O)nc2sc(-c3ccccc3)nn12,inactive,–
CCOc1cccc(NC(=O)C2CCCN(S(=O)(=O)c3ccc(OC)cc3)C2)c1 (centres undefined),–,-28.2% [at 102 µM]
CCCCN(CC(=O)Nc1cccc(S(=O)(=O)N2CCCC2)c1)Cc1nc2ccccc2c(=O)[nH]1,7.94 µM (active),–
CC(=O)NNc1cc(=O)c2c(=O)n(C)c(=O)n(C)c2[nH]1,inactive,–
CCCn1nc(NC(=O)C(C)C)c2cc3cc(OC)ccc3nc21,inactive,–
CCNC(=S)N(CCN(CC)CC)Cc1cc2cc3c(cc2[nH]c1=O)OCO3,inactive,–
CCOC(=O)C1(Cc2ccccc2C)CCCN(C(=O)CCc2c(C)noc2C)C1 (centres undefined),inactive,–
Cc1cccc(Cn2cnc3c(N)c(C)c(C)cc32)c1,44.7 µM (active),–
COc1ccc(NC(=O)c2ccc3nc(C(C)C)oc3c2)cc1OC,inactive,–
COc1ccc(CNC(=O)C(C)n2nc(C)c3c(C)n(-c4ccccc4)nc3c2=O)c(OC)c1 (centres undefined),inactive,–
COc1ccc(CCNC(=O)c2ccc(-n3c(C)cc4c3CCCC4)cc2)cc1OC,inactive,–
CN(C)S(=O)(=O)c1cc(NC(=O)CN2C(=O)NC3(CCCc4ccccc43)C2=O)ccc1Cl (centres undefined),inactive,–
Cc1cc(OCCCCOc2ccc(C#N)cc2)ccc1[N+](=O)[O-],–,30.7% [at 12.7 µM]
COc1ccc(-c2nnc(SCC(=O)Nc3cccnc3Cl)n2C)cc1,20 µM (active),–
CCOc1ccc(NC(=O)CCc2c(C)nn(-c3ccc(N4CCCC4)nn3)c2C)cc1,inactive,–
CC(=O)N1Cc2ccccc2CC1C(=O)O (centres undefined),17.8 µM (active),–
CCOC(=O)C1=C(C)NC2=C(C(=O)CC(C)(C)C2)C1c1ccsc1 (centres undefined),–,1.73% [at 12.7 µM]

# Source: PubChem BioAssay AID504332 (National Center for Advancing Translational Sciences (NCATS), 2011)
